For 20 compounds, Percent Effect results are on record in ChEMBL document CHEMBL3988442, “University of Dundee, Small-Polar-MMV Screening Library” (2021).

In experiment [1] the target is T1, Aspartate--tRNA(Asp/Asn) ligase (Mycobacterium tuberculosis (strain ATCC 25618 / H37Rv)) (UniProt P9WFW3). Also: in the data most compounds retested in dose-response had high values.
T1 sequence (whole entry): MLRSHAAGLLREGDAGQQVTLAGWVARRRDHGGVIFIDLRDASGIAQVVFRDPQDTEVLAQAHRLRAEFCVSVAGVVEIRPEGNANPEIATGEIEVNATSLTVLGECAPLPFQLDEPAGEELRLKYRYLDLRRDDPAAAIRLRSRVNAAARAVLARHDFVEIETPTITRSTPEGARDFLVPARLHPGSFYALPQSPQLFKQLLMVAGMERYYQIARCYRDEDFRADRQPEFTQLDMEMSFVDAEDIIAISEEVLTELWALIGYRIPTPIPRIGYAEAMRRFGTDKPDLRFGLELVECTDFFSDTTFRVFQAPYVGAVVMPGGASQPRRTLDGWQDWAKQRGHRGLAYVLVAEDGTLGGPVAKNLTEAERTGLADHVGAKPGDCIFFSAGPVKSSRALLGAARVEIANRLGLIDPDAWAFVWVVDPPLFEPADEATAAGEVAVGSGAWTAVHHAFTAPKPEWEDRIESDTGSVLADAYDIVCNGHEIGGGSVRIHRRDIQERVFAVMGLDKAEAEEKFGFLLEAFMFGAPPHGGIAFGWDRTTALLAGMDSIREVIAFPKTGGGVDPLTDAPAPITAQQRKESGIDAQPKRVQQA
The experiment can be described thus: Assay for Asp RNA synthetase-1 from Mycobacterium tuberculosis. The experiment is classed as functional. Also noted: scale not given: direction of the effect not stated beside the values. The following applies: 30 µM.

Experiment [2] deals with Shiga toxin 2 (Escherichia coli O157:H7) (UniProt P09385+P09386). The experiment can be described thus: E. coli 0.157:H7 Shiga Toxin SOP - stx2 screening assay. The experiment is classed as functional. Also noted: scale not given: direction of the effect not stated beside the values. The following applies: 30 µM.

As to `COc1ccccc1CC(=O)NCc1c(C)nc2cc(=O)[nH]n2c1C`, the Percent Effect in experiment [1] was -0.878%; in experiment [2], 13.6%.
For `Cc1cc(C(=O)N2CCC3(CCCN(CC4CC4)C3=O)C2)c(C)n1C` (stereo not given), the Percent Effect in experiment [1] was -1.12%; in experiment [2], -7.28%.
Regarding `CSc1ccc(CNC(c2ccccc2)c2nccn2C)cc1` (stereo not given), the Percent Effect in experiment [1] is 3.61%; in experiment [2] it was -1.22%.
Take `O=C(c1cc(C2CC2)[nH]n1)N1CCCC(n2cncn2)C1` (stereo not given): the Percent Effect in experiment [1] is -3.08%; in experiment [2], 12.1%.
Turning to `CCS(=O)(=O)N1CCc2c(CN(C)Cc3ccco3)cncc2C1`, the Percent Effect in experiment [1] was -0.0582%; in experiment [2], -1.96%.
As for `CN(C)CCNC(=O)c1cnc2c(c1)nc(-c1ccccc1Cl)n2C`, the results for the Percent Effect in experiment [1] and in experiment [2] were 3.74% and 5.62%, respectively.
The corresponding values for `CC(NC(=O)NCCCO)c1ccc2c(c1)OCCO2` (stereo not given) are 0.291% and -10.2%.
Consider `COCCC(=O)N1CCc2cc(Cl)cc(Cl)c2C1`, for which the results for the Percent Effect in experiment [1] and in experiment [2] were 1.46% and -18.1%, respectively.
For the compound `Cc1ccc(=O)n(CC2(O)CCN(Cc3cc(C)c(O)c(C)c3)CC2)n1`, the values for the Percent Effect in experiment [1] and in experiment [2] were -3.32% and -78.5%, respectively.
Consider `O=C(Nc1cnn(CCN2CCOCC2)c1)c1cc(F)ccc1F`, for which the values for the Percent Effect in experiment [1] and in experiment [2] were 0.211% and 21.3%, respectively.
The corresponding values for `Cc1nc(-c2ccsc2)ccc1C(=O)NCCC1CCCO1` (stereo not given) are 0.767% and -18.3%.
Regarding `CN(Cc1ccco1)Cc1ccccc1CNC(=O)c1ccncc1`, the Percent Effect was -0.97% in experiment [1] and 12.1% in experiment [2].
Turning to `NC(=O)c1ccc(S(=O)(=O)NC(=O)COc2ccc3c(c2)CCC3)cc1`, the Percent Effect in experiment [1] was -2.01%; in experiment [2] it was 13.5%.
The corresponding values for `Cc1cc(NC(=O)C(c2cccc(F)c2)N2CCOCC2)ccn1` (stereo not given) are 5% and -6.3%.
`Cc1cccc(N2CC[C@@H]3CN(Cc4csc(C)n4)CCO[C@@H]3C2)n1`: the Percent Effect in experiment [1] is -1.08%; in experiment [2] it was -42.6%.
As for `Cc1nc(NC2CCCC2)cc(C2CCN2C(=O)c2ccccc2)n1` (stereo not given), the Percent Effect in experiment [1] is -4.99%; in experiment [2] it was -18.1%.
Consider `COc1ccc(CN2CCn3cc(CN4CCN(C)CC4)nc3C2)cc1`, for which the Percent Effect in experiment [1] was -1.67%; in experiment [2] it was 10.3%.
As to `CSCc1cccc(S(=O)(=O)NCCCn2ccnc2)c1`, the Percent Effect in experiment [1] was 11%; in experiment [2], -15.1%.
On to `Cc1cc(-c2cnc(NC3CCCC3)nc2-c2ccoc2C)on1`, for which the Percent Effect in experiment [1] was 3.94%; in experiment [2], -25.8%.
The corresponding values for `OCCN1CCN(Cc2coc(-c3ccc(Cl)cc3)n2)CC1` are 4.16% and 3.75%.
